PubChem BioAssay (NCATS)
Inconclusive results are not listed. Active and inactive are the calls of the source. The call rests on the fitted dose curve; in most records, active means well fitted cell-killing curve with a large enough effect; inconclusive means small, poorly fitted or top-dose-only effect, or effect the other way; inactive means flat fitted curve, though single readings scatter.

Experiments:
Assay in all cases: Primary qHTS to identify gynecologic anti-cancer compounds using libraries of approved drugs and bioactive compounds (AID 1345084); further: nearly all actives have a fitted effect of over 55% in size
C33A = details: Gynecologic cancer cell panel viability, ATPlite luminescence, 48 h; series mostly up to 57.5 µM
Outline: (§1)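 Five-point cytotoxicity, 48 h drug exposure at 37 C, 5% CO2, on cells seeded 16 h beforehand. ATP content read by ATPlite luminescence.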

CAOV3 = details: Gynecologic cancer cell panel viability, ATPlite luminescence, 48 h; series mostly up to 57.5 µM
Outline: as §1

CASKI = details: Gynecologic cancer cell panel viability, ATPlite luminescence, 48 h; series mostly up to 57.5 µM
Outline: as §1

Es-2 = details: Gynecologic cancer cell panel viability, ATPlite luminescence, 48 h; series mostly up to 57.5 µM
Outline: as §1

HeLa = details: Gynecologic cancer cell panel viability, ATPlite luminescence, 48 h; series mostly up to 57.5 µM
Outline: as §1

Hek293T = details: Gynecologic cancer cell panel viability, ATPlite luminescence, 48 h, control line for the selectivity index; series mostly up to 57.5 µM
Outline: as §1

JEG-3 = details: Gynecologic cancer cell panel viability, ATPlite luminescence, 48 h; series mostly up to 57.5 µM
Outline: as §1

OV90 = details: Gynecologic cancer cell panel viability, ATPlite luminescence, 48 h; series mostly up to 57.5 µM
Outline: as §1

PA-1 = details: Gynecologic cancer cell panel viability, ATPlite luminescence, 48 h; series mostly up to 57.5 µM
Outline: as §1

SKOV3 = details: Gynecologic cancer cell panel viability, ATPlite luminescence, 48 h; series mostly up to 57.5 µM
Outline: as §1

Tov-21-G = details: Gynecologic cancer cell panel viability, ATPlite luminescence, 48 h; series mostly up to 57.5 µM
Outline: as §1

Tov112D = details: Gynecologic cancer cell panel viability, ATPlite luminescence, 48 h; series mostly up to 57.5 µM
Outline: as §1
On the % scale 0 is the no-effect control and ±100 the full control effect.

COc1cc(/C=C/C(=O)OC[C@H]2O[C@@H](OC3OC=C(C(=O)O)C4C(O)CC(C)(O)C34)[C@H](O)[C@@H](O)[C@@H]2O)cc(OC)c1O (stereo partly specified)
inactive: Potency (C33A) | Potency (CAOV3) | outcome (CASKI) | Potency (Es-2) | Potency (HeLa) | Potency (Hek293T) | Potency (JEG-3) | Potency (OV90) | Potency (PA-1) | Potency (SKOV3) | Potency (Tov-21-G) | Potency (Tov112D)

CC1CC2(O)OC(=O)C3=C2C(CCC3)[C@@]12C[C@@H](c1ccoc1)OC2=O (stereo partly specified)
inactive: Potency (C33A) | Potency (CAOV3) | outcome (CASKI) | Potency (Es-2) | Potency (HeLa) | Potency (Hek293T) | Potency (JEG-3) | Potency (OV90) | Potency (PA-1) | Potency (SKOV3) | Potency (Tov-21-G) | Potency (Tov112D)

C=C1CCC2[C@](C)(CCC[C@]2(C)C(=O)O)[C@H]1CC/C(C)=C/C(=O)OC (stereo partly specified)
inactive: Potency (C33A) | Potency (CAOV3) | outcome (CASKI) | Potency (Es-2) | Potency (HeLa) | Potency (Hek293T) | Potency (JEG-3) | Potency (OV90) | Potency (PA-1) | Potency (SKOV3) | Potency (Tov-21-G) | Potency (Tov112D)

CCC[C@H](N[C@@H](C)C(=O)N1[C@H](C(=O)O)C[C@@H]2CCCC[C@@H]21)C(=O)O
inactive: Potency (C33A) | Potency (CAOV3) | outcome (CASKI) | Potency (Es-2) | Potency (HeLa) | Potency (Hek293T) | Potency (JEG-3) | Potency (OV90) | Potency (PA-1) | Potency (SKOV3) | Potency (Tov-21-G) | Potency (Tov112D)

C[C@@H]1O[C@@H](O[C@H]2[C@H](OC(=O)[C@]34CCC(C)(C)C[C@H]3C3=CCC5[C@@]6(C)CC[C@H](O[C@@H]7O[C@H](CO[C@@H]8OC[C@H](O)[C@H](O)[C@H]8O[C@@H]8OC[C@@H](O)[C@H](O)[C@H]8O)[C@@H](O)[C@H](O)[C@H]7O)C(C)(C)C6CC[C@@]5(C)[C@]3(C)C[C@H]4O)O[C@H](CO)[C@@H](O)[C@@H]2O)[C@H](O[C@@H]2O[C@H](CO)[C@@H](O)[C@H](O)[C@H]2O)[C@H](O)[C@H]1O[C@@H]1OC[C@@H](O)[C@H](O[C@@H]2OC[C@@H](O)[C@H](O)[C@H]2O)[C@H]1O (stereo partly specified)
inactive: activity change, negative = cytotoxicity (C33A) 6.83% [at 6.55 µM] | activity change, negative = cytotoxicity (CAOV3) -0.37% [at 6.55 µM] | activity change, negative = cytotoxicity (CASKI) -2.72% [at 6.55 µM] | activity change, negative = cytotoxicity (Es-2) -1.37% [at 6.55 µM] | activity change, negative = cytotoxicity (HeLa) 0.0394% [at 6.55 µM] | activity change, negative = cytotoxicity (Hek293T) 6.55% [at 6.55 µM] | activity change, negative = cytotoxicity (JEG-3) 9.73% [at 6.55 µM] | activity change, negative = cytotoxicity (OV90) -1.86% [at 6.55 µM] | activity change, negative = cytotoxicity (PA-1) 1.34% [at 6.55 µM] | activity change, negative = cytotoxicity (SKOV3) 0% [at 6.55 µM] | activity change, negative = cytotoxicity (Tov-21-G) -2.86% [at 6.55 µM] | activity change, negative = cytotoxicity (Tov112D) 0.0551% [at 6.55 µM]

C=CCC/C=C/C#CCCCCCCCC[C@H]1C(=O)O[C@H](C)[C@@H]1O
inactive: Potency (C33A) | Potency (CAOV3) | outcome (CASKI) | Potency (Es-2) | Potency (HeLa) | Potency (Hek293T) | Potency (JEG-3) | Potency (OV90) | Potency (PA-1) | Potency (SKOV3) | Potency (Tov-21-G) | Potency (Tov112D)

COc1cc(/C=C/C(=O)OC[C@H]2O[C@@H](OC3CC(C)=C(C(=O)O)C(C)(C)C3)[C@H](O)[C@@H](O)[C@@H]2O)cc(OC)c1O (stereo partly specified)
inactive: Potency (C33A) | Potency (CAOV3) | outcome (CASKI) | Potency (Es-2) | Potency (HeLa) | Potency (Hek293T) | Potency (JEG-3) | Potency (OV90) | Potency (PA-1) | Potency (SKOV3) | Potency (Tov-21-G) | Potency (Tov112D)

CN1CCN(C2=Nc3ccccc3Nc3ccc(O)cc32)CC1
inactive: Potency (C33A) | Potency (CAOV3) | outcome (CASKI) | Potency (Es-2) | Potency (HeLa) | Potency (Hek293T) | Potency (JEG-3) | Potency (OV90) | Potency (PA-1) | Potency (SKOV3) | Potency (Tov-21-G) | Potency (Tov112D)

CC(C)(O)[C@@H]1CC[C@]2(CO)[C@@H](O)CC[C@](C)(O)[C@H]2[C@@H]1O[C@@H]1O[C@H](CO)[C@@H](O)[C@H](O)[C@H]1O
inactive: Potency (C33A) | Potency (CAOV3) | outcome (CASKI) | Potency (Es-2) | Potency (HeLa) | Potency (Hek293T) | Potency (JEG-3) | Potency (OV90) | Potency (PA-1) | Potency (SKOV3) | Potency (Tov-21-G) | Potency (Tov112D)

COc1cccc(Cn2ncc3c4sc(S(C)=O)cc4n(C)c3c2=O)c1 (stereo unspecified)
inactive: Potency (C33A) | Potency (CAOV3) | outcome (CASKI) | Potency (Es-2) | Potency (HeLa) | Potency (Hek293T) | Potency (JEG-3) | Potency (OV90) | Potency (PA-1) | Potency (SKOV3) | Potency (Tov-21-G) | Potency (Tov112D)

O=C(/C=C/c1ccc(O)c(O)c1)O[C@H]1[C@@H]2C=CO[C@@H](O[C@@H]3O[C@H](CO)[C@@H](O)[C@H](O)[C@H]3O)[C@@H]2[C@@]2(CO)O[C@@H]12
inactive: Potency (C33A) | Potency (CAOV3) | outcome (CASKI) | Potency (Es-2) | Potency (HeLa) | Potency (Hek293T) | Potency (JEG-3) | Potency (OV90) | Potency (PA-1) | Potency (SKOV3) | Potency (Tov-21-G) | Potency (Tov112D)

C[C@@H]1O[C@@H](O[C@H]2[C@@H]3C=CO[C@@H](O[C@@H]4O[C@H](CO)[C@@H](O)[C@H](O)[C@H]4O)[C@@H]3[C@@]3(CO)O[C@@H]23)[C@H](O)[C@H](OC(=O)/C=C/c2ccc(O)c(O)c2)[C@H]1O
inactive: Potency (C33A) | Potency (CAOV3) | outcome (CASKI) | Potency (Es-2) | Potency (HeLa) | Potency (Hek293T) | Potency (JEG-3) | Potency (OV90) | Potency (PA-1) | Potency (Tov-21-G)

CS(=O)(=O)c1ccccc1N1CCN(c2nc3c(c(=O)[nH]2)CSCC3)CC1
inactive: Potency (C33A) | Potency (CAOV3) | outcome (CASKI) | Potency (Es-2) | Potency (HeLa) | Potency (Hek293T) | Potency (JEG-3) | Potency (OV90) | Potency (PA-1) | Potency (SKOV3) | Potency (Tov-21-G) | Potency (Tov112D)

CC1=C2C[C@@]3(C)C(CCC[C@@H]3C)C(O)C2(O)OC1=O (stereo partly specified)
inactive: Potency (C33A) | Potency (CAOV3) | outcome (CASKI) | Potency (Es-2) | Potency (HeLa) | Potency (Hek293T) | Potency (JEG-3) | Potency (OV90) | Potency (PA-1) | Potency (Tov-21-G) | Potency (Tov112D)

O=C(C[C@@H]1C(C(=O)O)=CO[C@@H](O[C@@H]2O[C@H](CO)[C@@H](O)[C@H](O)[C@H]2O)/C1=C\CO)OCCc1ccc(O)c(O)c1
inactive: Potency (C33A) | Potency (CAOV3) | outcome (CASKI) | Potency (Es-2) | Potency (HeLa) | Potency (Hek293T) | Potency (JEG-3) | Potency (OV90) | Potency (PA-1) | Potency (Tov-21-G) | Potency (Tov112D)
